Screen size: about 220,000 compounds; about 2,000 (0.91%) were called active. Roughly 2% stayed inconclusive and do not appear here. No stated cut-off is given here; in the data, inconclusive means inhibition above about 80% without an active follow-up result; inactive means below that; test concentration not stated here. These entries were drawn from the full list. Measured potencies and affinities stand elsewhere.
Assay: M. tuberculosis H37Rv growth inhibitors, H37Rv strain (AID 1626);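 further: bacteria incubated seven days before Alamar blue readout; 0% = bacteria only wells and 100% = bacteria with antibiotic wells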
Settings: stronger effect = higher value, concentration not given here

SMILES	inhibition
CCN(CC)S(=O)(=O)c1ccc(NC(=O)C(C)N(c2ccccc2)S(C)(=O)=O)cc1 (centres undefined)	-1.18% (inactive)
COc1ccc(-c2nnc3ccc(SCC(=O)NCC4CCCO4)nn23)cc1 (centres undefined)	-3.46% (inactive)
CCc1ccc2nc(-c3cccc(C)c3)nc(SCC(=O)NCC3CCCO3)c2c1 (centres undefined)	-13% (inactive)
COc1ccc(-c2nnc(SCC(=O)NCC3CCCO3)n2C)cc1 (centres undefined)	-4.37% (inactive)
Cc1cccc(-c2nsc(SCC(=O)Nc3cc(C)on3)n2)c1	70.6% (inactive)
Cc1cc(NS(=O)(=O)c2ccccc2)n(-c2ccccc2)n1	-2.44% (inactive)
CCC(=O)N1CCc2cc(S(=O)(=O)NCCC(=O)N3CCN(c4ccccn4)CC3)ccc21	-5.78% (inactive)
COc1cc(/C=N/NC(=O)COc2ccccc2[N+](=O)[O-])ccc1OC(=O)c1ccco1	4.21% (inactive)
Cn1ccnc1SCC(=O)Nc1ccc(Oc2ccccc2)cc1	3.6% (inactive)
CCCN1CCN(CCCNC(=O)C2CCN(c3nnc(-n4cccc4)s3)CC2)CC1	-6.41% (inactive)
O=C(CSc1nc(-c2ccccc2Cl)ns1)NCc1ccco1	24.3% (inactive)
NC(=O)CSc1nc(-c2ccccc2Cl)ns1	-12.5% (inactive)
COc1ccc(-n2c(C)cc(SC)c(C(C)=O)c2=S)cc1	1.47% (inactive)
CC(Sc1nncn1C)C(=O)Nc1ccc(Cl)cn1 (centres undefined)	4.99% (inactive)
CC(Sc1nnnn1-c1ccccc1)C(=O)Nc1ccc(Cl)cn1 (centres undefined)	-7.65% (inactive)
COc1cccc(C2c3c(C)nn(-c4ccc([N+](=O)[O-])cc4)c3N=C3C(=O)Nc4ccccc4N32)c1 (centres undefined)	72.8% (inactive)
Cc1nn(-c2ccccc2)c2c1C(c1ccc(Cl)cc1)N(c1ccccc1)C(=O)N2 (centres undefined)	63.4% (inactive)
Cc1nn(-c2ccc([N+](=O)[O-])cc2)c2c1C(c1cccc(Br)c1)N1C(=N2)C(=O)Nc2ccccc21 (centres undefined)	73% (inactive)
Cc1nn(-c2ccccc2)c2c1C(c1ccc([N+](=O)[O-])cc1)C(C#N)=C(N)O2 (centres undefined)	-9.83% (inactive)
Cc1c(NC(=O)C(C)OC(=O)COc2cccc3c2OC(C)(C)C3)c(=O)n(-c2ccccc2)n1C (centres undefined)	0.88% (inactive)
COCCNC(=O)COC(=O)c1ccc(OCC(=O)Nc2ccccc2OC)c(OC)c1	2.52% (inactive)
CCC1(C)CC(C(N)=S)CCO1 (centres undefined)	7.13% (inactive)
CCOC(=O)c1ccc(CSc2nnc(C)n2N)o1	1.16% (inactive)
NC(=O)C[C@H]1NC(=O)[C@H](CCC(=O)O)NC(=O)c2cc([N+](=O)[O-])cc(I)c2NCCC[C@@H](C(N)=O)NC1=O	3.24% (inactive)

SMILES	inhibition
Oc1ccc(Nc2ccnc3cc(Cl)ccc23)cc1	-0.59% (inactive)
c1ccc2cc3c(NCCN4CCOCC4)ccnc3cc2c1	3.77% (inactive)
c1ccc(CCNc2ncnc3ccccc23)cc1	-6.97% (inactive)
COc1ccc(Nc2ccnc3ccccc23)cc1	9.05% (inactive)
Cc1c(C(=O)NCc2ccccc2Cl)oc2c1C(=O)CCC2	-3.25% (inactive)
CCCCn1nc2cc(C(=O)NCc3cc(C(F)(F)F)cc(C(F)(F)F)c3)ccc2c1OC	-4.51% (inactive)
O=C(NC1CCCCC1)c1ccc(Cn2cc(Cl)cn2)cc1	0.85% (inactive)
CCCSc1ccc(C(=O)Nc2ccc(F)cc2F)cn1	72.4% (inactive)
CC(=O)Nc1ccc(NC(=O)c2ccc(Cl)nc2)cc1	3.97% (inactive)
N=C1/C(=C/c2cccn2-c2cccc([N+](=O)[O-])c2)C(=O)N=C2SC=CN12	-11.3% (inactive)
N=C1/C(=C/c2cccn2-c2ccc([N+](=O)[O-])cc2)C(=O)N=C2SC=CN12	-5.89% (inactive)
Cc1ccc2cc(CN(CC3CCCO3)C(=O)C(C)C)c(=O)[nH]c2c1 (centres undefined)	-3.77% (inactive)
CCCCCCCCCCCCCCCC[n+]1cccc(C(=O)N(CC)CC)c1	5.29% (inactive)
C=C(C)Cn1c(=O)c(NC(=O)c2ccccc2)c2n(c1=S)CCC2	-3.38% (inactive)
O=C(NCCCN1CCOCC1)c1cccnc1SCc1ccccc1Cl	-2.04% (inactive)
CCN(CC)CCN(Cc1cc2ccc(C)c(C)c2[nH]c1=O)C(=S)NCc1ccco1	-6.4% (inactive)
COc1ccc(-c2cn[nH]c2-c2ccc(OCc3ccc([N+](=O)[O-])cc3)cc2O)cc1	9.69% (inactive)
O=[N+]([O-])c1ccc(COc2ccc(-c3[nH]ncc3-c3ccccc3)c(O)c2)cc1	11.9% (inactive)
Cc1ccc(SCc2ccc(C(=O)N3CCCCC3)cc2)cc1	4.74% (inactive)
COC(=O)CCCCC1SCC(NC(=O)c2ccccc2)C1OC(C)=O (centres undefined)	-1.97% (inactive)
COC(=O)/C(=C\Nc1ccc(OC)cc1)NC(=O)c1ccc(Cl)cc1Cl	46.4% (inactive)
NS(=O)(=O)c1ccc(NC(=O)/C=C/c2cccs2)cc1	-2.49% (inactive)
CCN(CC)CCOC(=O)c1ccc(NC(=O)/C=C/c2cccs2)cc1	-0.83% (inactive)
CCCOC(=O)c1ccc(NS(=O)(=O)c2cccs2)cc1	8.32% (inactive)

SMILES	inhibition
O=C(/C=C/c1cccs1)Nc1ccncc1	-3.31% (inactive)
CC(=O)Nc1ccc(N(C(=O)c2ccco2)C(C(=O)NC2CCCC2)c2cccs2)cc1 (centres undefined)	-12.6% (inactive)
O=C(O)c1cc([N+](=O)[O-])ccc1Nc1ccccc1	0.55% (inactive)
CCOC(=O)C1=C(C)N(Cc2ccccc2)C(=O)NC1c1ccccc1OS(=O)(=O)c1ccccc1[N+](=O)[O-] (centres undefined)	1.38% (inactive)
CCNC(=O)CN(C1CCCCC1)S(C)(=O)=O	-1.63% (inactive)
Cc1cc(N2CCN(C(=O)c3ccco3)CC2)n2ncnc2n1	0.62% (inactive)
O=C(Nc1ccc(Cl)c(Cl)c1)Oc1ccc(NC(=O)c2ccco2)cc1	61.8% (inactive)
CCc1ccc(C(C)NC(=O)Cc2ccc(F)cc2)cc1 (centres undefined)	9.96% (inactive)
CCOC(=O)Cn1c(-c2ccccc2)nc2ccccc2c1=O	45.8% (inactive)
COCCCn1c(-c2ccccc2)nc2ccccc2c1=O	5.89% (inactive)
CCCNS(=O)(=O)c1ccc(OCC(=O)Nc2ccc3c(c2)OCO3)cc1	-3.44% (inactive)
CCCN(CC1CC1)C(=S)Nc1ccc(C(C)=O)cc1	-2.45% (inactive)
COc1cc(-c2nn3c(C4CCCCC4)nnc3s2)cc(OC)c1OC	28.5% (inactive)
COc1ccc(-c2nn3c(C4CCCCC4)nnc3s2)cc1OC	4.71% (inactive)
Cc1nnc(Sc2cc(C(=O)NCCCOC(C)C)c3ccccc3n2)s1	4.65% (inactive)
CCN1C(=O)C2(C(C#N)=C(N)Oc3n[nH]c(COC)c32)c2ccccc21 (centres undefined)	-1.31% (inactive)
Cc1cccc2cc(CNCc3ccccc3)c(Cl)nc12	-2.86% (inactive)
Cc1ccc(CNCc2ccccc2Cl)cc1	6.89% (inactive)
Cc1cc(C)c(NC(=O)CSc2nc3ccc(NC(=O)CSc4nnnn4Cc4ccccc4)cc3s2)c(C)c1	8.59% (inactive)
O=C(CCN1CCN(Cc2ccccc2)CC1)Nc1cccc(Cl)c1	-5.85% (inactive)
Cc1cc(C)c2c(CN3CCN(Cc4ccc5c(c4)OCO5)CC3)cc(=O)oc2c1	23.5% (inactive)
Cc1ccc2c(CN3CCN(Cc4ccc5c(c4)OCO5)CC3)cc(=O)oc2c1C	-3.12% (inactive)
CCOc1ccccc1NC(=O)CN1C(=O)CSC(C)C1=O (centres undefined)	2.75% (inactive)
CNC(=S)N1N=C(c2ccc(C)cc2)CC1c1ccc(OC)cc1 (centres undefined)	3.11% (inactive)

SMILES	inhibition
COC(=O)c1cn(C(=O)/C=C/c2ccc(OC)c(OC)c2)c2ccccc12	4.86% (inactive)
c1ccc(Cn2c(CNc3nc4ccccc4n3CCN3CCCCC3)nc3ccccc32)cc1	16.8% (inactive)
CCOC(=O)c1ccc(NC(=S)NNC(=O)C2(C)CC2(Cl)Cl)cc1 (centres undefined)	1.27% (inactive)
O=C1OC(c2cccs2)=N/C1=C\c1ccc(-c2cccc(Cl)c2)o1	4.3% (inactive)
O=C1/C(=C/c2ccco2)SC(=S)N1c1cccnc1	-3.57% (inactive)
N=C1S/C(=C\c2ccco2)C(=O)N1c1ccc2c(c1)OCO2	3.8% (inactive)
CN1C(=O)C(=Cc2ccc(-c3cccc(Cl)c3)o2)C(=O)N(C)C1=O	5.04% (inactive)
O=S(=O)(c1cnc(Cl)c(Br)c1)N1CCN(c2ncccn2)CC1	-10.8% (inactive)
Cc1ccc(C(NC(=O)c2ccccc2)C(Cl)(Cl)Cl)cc1 (centres undefined)	5.19% (inactive)
CC(=O)NC(O)C(=O)c1ccccc1 (centres undefined)	3.23% (inactive)
O=Cc1cn(CC(=O)NCC2CCCO2)c2ccccc12 (centres undefined)	2.23% (inactive)
Cc1occc1-c1nnc(SCC(=O)NC2CCCC2)n1-c1ccccc1	2.16% (inactive)
CCN(CC)C(=O)CSc1ncnc2c1cnn2Cc1ccccc1	-79.5% (inactive)
CNC(=O)CSc1ncnc2c1cnn2-c1ccccc1	-3.44% (inactive)
CC(=O)CSc1ncnc2c1cnn2-c1ccccc1	-1.25% (inactive)
CCOC(=O)CNC(=O)CSc1ncnc2c1cnn2-c1ccc(Cl)cc1	14.2% (inactive)
CCOC(=O)CC(=O)CSc1ncnc2c1cnn2-c1ccccc1	-1.22% (inactive)
NC(=O)CSc1ncnc2c1cnn2Cc1ccccc1	-0.76% (inactive)
CC(C)(C)C(=O)CSc1ncnc2c1cnn2-c1ccccc1	9.82% (inactive)
CCOC(=O)Cn1cnc2c(cnn2-c2ccc(Cl)cc2)c1=O	-3.87% (inactive)
COc1ccc(Cc2nnc(SCC(=O)N3CCCCC3)o2)cc1	3.26% (inactive)
O=C1N(Cc2cccnc2)C[C@@H]2C[C@@H](c3cccc(C(F)(F)F)c3)N3CCC[C@@]123	2.57% (inactive)

Source: PubChem BioAssay AID1626 (SRMLSC, 2009)
